High-throughput results deposited in PubChem by Broad Institute.
Pf Dd2 inh – P. falciparum Dd2 growth inhibition. SYBR Green, 72 h; stronger effect = lower value. activity change, % at 10 µM. 94,000 compounds, 2.3% hits; in the data active = activity change below about -80%; inconclusive = no clear call, values can overlap the other calls
C diff HTS – inhibitors of Clostridium difficile growth | 86,000 compounds, 0.25% hits | Clostridium difficile clinical isolate growth, OD600, 24 h; stronger effect = lower value | growth activity, negative = inhibition, % at 16 µg/mL (by protocol);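 active = mean growth activity at or below -80% and every replicate also at or below -80%; inconclusive = mean at or below -80% but some replicate above -80%; inactive = mean growth activity above -80%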
T cruzi growth-1 – blocks T. cruzi growth in NIH3T3 culture; T. cruzi beta-gal in NIH3T3, GalScreen luminescence, 90 h; inhibition, % at 8.34 µM; 77,000 compounds, 5.9% hits; AID 624255;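 active = mean inhibition above about 93%, with at least 55% of replicates each passing it, limit read from the data, passing the limit was not always enough; inconclusive = only one of those two conditions holds; inactive = neither condition holds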
T cruzi growth-2 – Trypanosoma cruzi proliferation inhibition; shares compounds with T cruzi growth-1; T. cruzi beta-gal in NIH3T3, GalScreen luminescence, 90 h; inhibition, % at 8.35 µM; 5,600 compounds, 72% hits; AID 651739;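 active = mean replicate inhibition above about 95% and at least 55% of replicates individually reaching it, limit read from the data; inconclusive = only one of the two criteria is met; inactive = neither criterion is met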
T cruzi growth-3 – Trypanosoma cruzi proliferation inhibition | shares compounds with T cruzi growth-1 | T. cruzi beta-gal in NIH3T3, GalScreen luminescence, 90 h | inhibition, % at 2.09 µM | 5,600 compounds, 21% hits;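 active = mean inhibition above about 95%, with at least 55% of replicates also reaching it, limit read from the data; inconclusive = meets just one of the two conditions; inactive = meets neither condition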
NIH3T3 tox – kills mouse NIH/3T3 fibroblasts | NIH/3T3 viability, CellTiter-Glo ATP luminescence, 90 h | 5,600 compounds, 14% hits | AID 651742 | shares compounds with T cruzi growth-1 | cytotoxicity (signal decrease), % at 8.35 µM;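 active = mean signal decrease across replicates above about 35% based on untreated-well scatter, with enough replicates individually passing, limit read from the data; inconclusive = no rule stated though some were filed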
NIH3T3 tox 2 – kills mouse NIH/3T3 fibroblasts; shares compounds with T cruzi growth-1; NIH/3T3 viability, CellTiter-Glo ATP luminescence, 90 h; inhibition, % at 24.9 µM; 5,600 compounds, 56% hits; AID 651744;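 active = mean loss of cell viability signal at or above a set limit, and enough replicates individually reaching it; inconclusive = meets only the mean limit or only the replicate share; inactive = meets neither condition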
Numbers stand for hits; n = inactive; u = inconclusive; x = not tested or not shown; ! = not active in a repeat. Shown are actives, neighbours in structure and some others; about 6.7% of the full set was active somewhere.

SMILES	Pf Dd2 inh	C diff HTS	T cruzi growth-1	T cruzi growth-2	T cruzi growth-3	NIH3T3 tox	NIH3T3 tox 2
CCS(=O)(=O)N1CCCCN2[C@H](CO)[C@H](c3ccc(-c4ccccc4F)cc3)[C@@H]2C1	n	n	96	n	n	n	n
O=C(C1CCC1)N1CCCCN2[C@H](CO)[C@@H](c3ccc(C#CC4(O)CCCC4)cc3)[C@H]2C1	n	n	n	x	x	x	x
C[C@@H]1CCCCO[C@H](CN(C)C(=O)C2CCCCC2)[C@H](C)CN([C@@H](C)CO)C(=O)c2cc(N(C)C)ccc2O1	n	n	110	n	n	n	n
CC=Cc1ccc2n(c1=O)C[C@H]1[C@H](CO)[C@@H](C(=O)NCC3CC3)[C@@H]2N1C(=O)c1ccccc1 (mixture of isomers)	n	n	n	x	x	x	x
CCc1cnc(N2[C@H](C#N)[C@@H](c3ccc(C4=CCCCC4)cc3)[C@@H]2CO)s1	n	n	n	x	x	x	x
C[C@H](CO)N1C[C@H](C)[C@H](CN(C)C(=O)Nc2ccccc2)Oc2ncc(C#Cc3cccc(F)c3)cc2C1=O	n	n	n	x	x	x	x
O=C(NC[C@@H]1N[C@@H](CO)[C@H]1c1ccc(C2=CCCC2)cc1)c1ccccc1	n	n	n	x	x	x	x
COc1ccc(NC(=O)Nc2ccc3c(c2)[C@@H]2C[C@H](CC(=O)NCc4ccccn4)O[C@H](CO)[C@@H]2O3)cc1	n	n	n	x	x	x	x
CC(C)CC#Cc1ccc2c(c1)O[C@H](CN(C)C(=O)c1ccccc1)[C@H](C)CN([C@H](C)CO)S2(=O)=O	n	n	x	x	x	x	x
CO[C@H]1CN(C)C(=O)c2cc(NC(=O)C3CCC3)ccc2OC[C@@H](C)N(Cc2ccccn2)C[C@H]1C	n	x	n	x	x	x	x
COc1ccc(-c2ccc([C@H]3[C@H](C#N)N(C(=O)c4cccnc4)[C@H]3CO)cc2)cc1	-91	n	107	108	n	n	31
C[C@H](CO)N1C[C@H](C)[C@H](CN(C)Cc2ccc(C(=O)O)cc2)Oc2ccc(NC(=O)Nc3ccccc3)cc2C1=O	n	n	n	x	x	x	x
C[C@@H]1CCCCO[C@H](CN(C)C(=O)Nc2ccc(F)cc2)[C@H](C)CN([C@H](C)CO)C(=O)c2cc(NC(=O)Cc3ccccc3)ccc2O1	-85.4	n	105.2	111.1	n	n	n
COc1cccc(-c2ccc([C@@H]3[C@@H](CO)N4CCCCN(C(=O)NC(C)C)C[C@@H]34)cc2)c1	n	n	100	102	n	n	u
Fc1ccccc1-c1ccc(C2[C@@H]3CN(Cc4ccccn4)C[C@H]2N3)cc1 (stereo partly specified)	n	n	x	x	x	x	x
Cc1noc(C)c1NC(=O)N(C)C[C@@H]1Oc2c(NS(C)(=O)=O)cccc2C(=O)N([C@@H](C)CO)C[C@H]1C	n	n	n	x	x	x	x
COc1ccc(-c2cn(CC[C@H]3CC[C@@H](NC(=O)NC(C)C)[C@H](CO)O3)nn2)cc1	n	n	n	x	x	x	x
C[C@@H]1CN([C@H](C)CO)C(=O)c2cccc(NC(=O)Nc3ccc4c(c3)OCO4)c2O[C@@H]1CN(C)Cc1ccc(-c2ccccc2)cc1	n	n	n	x	x	x	x
C/C=C/c1ccc([C@@H]2[C@H](CO)N(C(=O)C3CC3)[C@H]2CN(CC)C(C)=O)cc1	n	n	100.0	n	n	n	n
C[C@@H]1CN([C@H](C)CO)C(=O)CCCn2nncc2CO[C@@H]1CN(C)S(=O)(=O)c1cccc(F)c1	n	n	144!	103	n	n	n
C[C@@H]1CN([C@H](C)CO)S(=O)(=O)c2ccc(-c3cccnc3)cc2O[C@@H]1CN(C)C(=O)C1CC1	n	x	n	x	x	x	x
C[C@H]1CN([C@@H](C)CO)C(=O)c2ccccc2-c2ccccc2CO[C@H]1CN(C)S(=O)(=O)c1ccccc1F	n	n	n	x	x	x	x
C[C@H]1CN([C@@H](C)CO)C(=O)c2cc(/C=C/c3ccccc3)cnc2O[C@H]1CN(C)Cc1ccccc1	n	n	n	x	x	x	x
